AmpC inh no detg = inhibitors of E. coli AmpC beta-lactamase without detergent. 330,000 compounds, 0.52% hits. AmpC nitrocefin hydrolysis, absorbance 480 nm, 0.0001% Triton. AID 485341. Potency, µM (highest dose often 57.1 µM), inactives show at the highest dose activity change, negative = inhibition, actives largely listed as inhibitors;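 note: plate controls were no compound for no effect and no enzyme for full effect; nearly all actives have a fitted effect of over 20% in size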
Target sequence (P00811 whole entry, looked up): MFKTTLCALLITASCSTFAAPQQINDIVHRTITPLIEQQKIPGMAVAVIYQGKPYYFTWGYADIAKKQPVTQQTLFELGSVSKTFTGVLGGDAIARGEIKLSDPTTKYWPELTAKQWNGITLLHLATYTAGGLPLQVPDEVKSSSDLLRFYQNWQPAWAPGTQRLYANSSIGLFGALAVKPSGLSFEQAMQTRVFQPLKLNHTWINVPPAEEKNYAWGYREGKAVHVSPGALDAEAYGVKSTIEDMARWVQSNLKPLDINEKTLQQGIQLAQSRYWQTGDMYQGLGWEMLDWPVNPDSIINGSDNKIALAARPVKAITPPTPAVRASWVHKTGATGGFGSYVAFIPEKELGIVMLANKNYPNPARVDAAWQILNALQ
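AmpC (5.3 nM in the dispensed reagent) in 20 mM phosphate pH 7.0 with 0.01% (detergent screen) or 0.0001% Triton X-100 was preincubated with compounds for 15 min at room temperature. Nitrocefin was then added from an 800 uM solution, and hydrolysis was followed at 480 nm.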
Sm TGR block = S. mansoni TGR enzyme inhibition; purified TGR, DTNB reduction, TNB absorbance 405 nm; Potency, µM (doses to about 114 µM), for inactives: at the highest dose activity change, negative = inhibition, usual class: inhibitors; 360,000 compounds, 3% hits; note: nearly all actives have a fitted effect of over 60% in size
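TGR 20 nM + NADPH 100 uM (dispensed conc.), cpd preinc 15 min RT; start with NADPH (500 uM addition) then DTNB (15 mM addition). Kinetic TNB absorbance, 405 nm filter. Four-parameter Hill fit across titration.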
AmpC detergent = AmpC beta-lactamase inhibition with detergent present; AID 485294; Potency, µM (top dose mostly 114 µM), inactives show top-dose activity change, negative = inhibition, most hits filed as inhibitors; 370,000 compounds, 0.041% hits; AmpC hydrolysis of nitrocefin, absorbance 480 nm, 0.01% Triton;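 note: 0% = no-compound wells and -100% = no-enzyme wells; nearly all actives have a fitted effect of over 25% in size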
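20 mM phosphate pH 7.0 + 0.01% (detergent screen) or 0.0001% Triton X-100; 5.3 nM AmpC reagent; cpd preinc 15 min RT; nitrocefin (800 uM stock) to start; A480 q20 s × 4 min; Activity was normalised to no-enzyme and no-compound control wells.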
The depositor's hits bear a star; ? = inconclusive; . = no result shown; [ ] = another dose, or the depositor's remark. Hits are enriched below; roughly 3.3% of the tested compounds scored in any of these assays. Calls come from the whole dose curve; as a rule, active = well fitted curve in the direction sought with a large enough effect; inconclusive = small, poorly fitted or top-dose-only effect, or another doubt; inactive = no such curve, though single readings can be large; an effect the other way counts as inactive or inconclusive. Unless noted, % is set by controls: 0 for no effect and ±100 for the full control effect; potency is the fitted concentration of half-maximal effect.

SMILES	AmpC inh no detg	Sm TGR block	AmpC detergent
Cc1ccc(N=C2NC(=O)/C(=C/C=C/c3ccco3)S2)cc1	-58%	45µM*	-2%
CCCCCCCCCC[N+](C)(C)CC/C=C1/c2ccccc2Sc2ccc(Cl)cc21	125%	18µM*	-15%
Cc1ccc(NC(=O)c2ccc(COc3ccccc3Cl)o2)cc1	.	-35%	-8%
Cc1ccc(CNC(=O)C2CCN(C(=O)c3ccc(-n4ccc5ccccc54)s3)CC2)cc1	.	3%	0%
COC(=O)c1ccccc1NC(=O)c1cnc2c(-c3cccc(C)c3)c(C)nn2c1C	.	7%	5%
COc1ccc(-n2c(C)cc(C(=O)CCl)c2C)cc1	-9%	4µM*	1%
CN(C)c1ccc(/C=C2/C(=O)NC(=O)N(CCc3ccc(F)cc3)C2=O)cc1	-45%	?	-9%
CC(=O)Nc1ccc(CN2CCN(CC=C(C)C)C(CCO)C2)cc1 (stereo unspecified)	-9%	1%	0%
CCCCn1c(N)c(N(CCOC)C(=O)c2ccc(N3C(=O)CCC3=O)cc2)c(=O)[nH]c1=O	-12%	-1%	-6%
CCOC(=O)C1=C(c2ccccc2)NC(SCC(=O)Nc2ccc(C)cc2)=C(C#N)C1c1ccco1 (stereo unspecified)	.	-11%	-4%
O=C1OC(c2ccccc2)=N/C1=C\C=C\c1ccco1	-19%	?	0%
Cc1ccc(-n2c(Cc3cccn3C)nnc2SCC(=O)NCc2ccco2)cc1	65%	40µM*	2%
c1csc(CNc2ccc3c(c2)OCCO3)c1	-22%	31%	-4%
COc1ccccc1-n1cc(-c2ccccc2)c2c(=S)nc[nH]c21	13%	7%	-2%
CCCOC(=O)C1=C(C)NC(=O)NC1c1cccc2ccccc12 (stereo unspecified)	-22%	4%	-2%
COc1ccc(S(=O)(=O)N2CCCC2C(=O)NCc2ccccc2Cl)cc1 (stereo unspecified)	5%	0%	-1%
COc1ccc(NC(=O)COC(=O)CNS(=O)(=O)c2ccccc2)cc1OC	-30%	1%	-2%
COc1ccc(/C(C)=N/NC(=O)c2cccc(S(=O)(=O)N3CCCC3)c2)c(O)c1	-26%	-2%	-4%
CCOC(=O)c1nc(S(C)(=O)=O)ncc1Cl	-21%	8.9µM*	?
CCCN1C(=O)SC(CC(=O)Nc2ccccc2)C1=O (stereo unspecified)	-16%	1%	-12%
Oc1ccc(CN2CCc3ccccc3C2)c2cccnc12	.	32µM*	-11%
COc1cccc(-c2nnc(-c3ccccc3NC(=O)c3ccc(C(C)(C)C)cc3)o2)c1	-10%	19%	7%
CCCc1nnc(NC(=O)CCC(=O)NC2CCCCC2)s1	-24%	-4%	-5%
CSCCCNC(=S)Nc1cccc(S(=O)(=O)NC2=NCCC2)c1	-50%	?	-14%
CCOC(=O)c1ccc(N(C(=O)c2ccco2)C(C(=O)NC2CCCCC2)c2ccncc2)cc1 (stereo unspecified)	1%	-17%	-11%
SMILES	AmpC inh no detg	Sm TGR block	AmpC detergent
O=C(CCC1CCCCC1)Nc1nncs1	-23%	5%	-1%
CCc1ccc(NC(=O)c2sc3ncnc(N(C)C4CCCCC4)c3c2C)cc1	.	0%	-3%
O=C(CC(=O)c1ccccc1)Nc1cc(C(F)(F)F)ccc1Cl	25µM*	2%	-3%
CCc1cccc(C)c1NC(=O)c1cc(S(=O)(=O)N2CCOCC2)cn1C	.	8%	24%
CCOc1ccc(C(=O)c2oc3ccccc3c2NC(=O)c2cc(=O)c3ccc(C)cc3o2)cc1	.	18%	-5%
COC(=O)CSc1nnc(CNC(=O)c2ccccc2F)n1-c1ccccc1	-2%	32%	-3%
Cc1ccc2c(c1)CCCN2C(=O)c1c(C)noc1C	?	-9%	-1%
CC(/C=C/c1ccco1)=N/NC(=O)Cc1cccs1	-18%	25µM*	-3%
CCCCc1ccc(/C=C2\C(=O)c3ccccc3C(O)=C2C(=O)OCC)cc1	-29%	11µM*	6%
CC1(C)CC(=O)C(=CN2CCN(C(=O)c3ccco3)CC2)C(=O)C1	-4%	?	?
Nc1nc(CCl)nc(N(c2ccccc2)c2ccccc2)n1	-6%	11µM*	-13%
CN(Cc1ccccc1)c1ncnc2c1nnn2C	.	4%	3%
COc1ccc(CCNC(=O)CCCn2c(=O)c3ccccc3n(Cc3c(C)cc(C)cc3C)c2=O)cc1OC	.	2%	-2%
O=S(=O)(c1ccc(Cl)cc1)N1CCN(c2ncnc3sccc23)CC1	-21%	.	.
COc1ccc(C(=O)Nc2ccccc2)cc1S(=O)(=O)NCc1ccco1	-32%	45µM*	?
O=C(Nc1ccc2c(c1)OCO2)C1CCN(Cc2cc3c(cc2O)OCO3)CC1	-26%	2.8µM*	?
O=C(NCC1OCCc2ccccc21)c1ccco1 (stereo unspecified)	-3%	32µM*	0%
COc1ccc(CCNC(=O)CCCn2c(=O)c3ccccc3n(CC(=O)Nc3ccccc3C)c2=O)cc1OC	.	-8%	16%
O=C(c1ccco1)N1CCN(C(=O)C(Cc2ccccc2)NS(=O)(=O)c2cccs2)CC1 (stereo unspecified)	-3%	25µM*	-15%
COc1cc(C2Nc3cccc4cccc(c34)N2)ccc1O	-43%	4µM*	?
COC(=O)c1ccc(S(=O)(=O)NCc2ccco2)n1C	-11%	35µM*	-13%
C#CCNC(=O)C1=C[C@H](C2CCCCC2)C[C@H](OCCCCO)O1	52%	13µM*	10%
Cc1cc(C)c2nc(NNC(=O)c3ccc(S(=O)(=O)N4CCc5ccccc5C4)cc3)sc2c1	-36%	4%	4%
Cc1ccc2nc(/C(C#N)=C/c3cccc(Br)c3)[nH]c2c1	.	6%	-13%
CC(OC(=O)CCN=C1NS(=O)(=O)c2ccccc21)C(=O)Nc1ccc(F)cc1Cl (stereo unspecified)	-26%	2%	-7%
SMILES	AmpC inh no detg	Sm TGR block	AmpC detergent
COCCN1CCN(C(=O)c2cc(COc3ccc(F)cc3F)on2)CC1	12%	-12%	?
CN(C)c1ccc(/C=C/C=C2/C(=O)NC(=O)N(c3ccccc3)C2=O)cc1	-7%	?	1%
CCN1CCN(C(c2cccc(F)c2)c2c(O)cc(C)n(CCOC)c2=O)CC1 (stereo unspecified)	.	4µM*	-6%
COc1cccc(CNc2ncnc3cc(OC)c(OC)cc23)c1	3.2µM*	1%	5%
CC(=O)c1ccc(-c2nc3ccccc3n2C)o1	-18%	40µM*	?
COc1cccc(OCc2cc(C(=O)NCc3ccc4c(c3)OCO4)no2)c1	-29%	-26%	0%
O=C(NC1CCCCC1)c1ccc(CS(=O)Cc2ccc(Cl)cc2)o1 (stereo unspecified)	32%	45µM*	2%
CCCCOc1ccc(C(=O)N/N=C/c2ccc(OCCN3CCCCC3)c(OC)c2)cc1	76%	-15%	-5%
Cc1nn(C)c(C(=O)Sc2ccccc2)c1[N+](=O)[O-]	-8%	2.5µM*	-5%
O=C(Cc1ccccc1)NCCSCc1ccco1	-12%	-28%	-9%

High-throughput results deposited in PubChem by National Center for Advancing Translational Sciences (NCATS).
